In PubChem BioAssay (NCI):
About 83,000 compounds went through this panel and 20% of them were active in at least one assay; those are over-represented in the sample as a whole.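 Each cell line was grown in a 96-well plate and treated with one concentration of compound for 48 hours. Values below 10 were considered active.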 Unmarked numbers belong to inactive results. The source made the active and inactive calls.

Key:
Test in all cases: NCI-60 one-dose screen, 48 h (100 = growth as untreated, 0 = no growth, -100 = all killed)
Settings in all cases: 10 µM unless noted
[1] = tested on: NCI-H23 lung
[2] = tested on: NCI-H226 lung
[3] = tested on: NCI-H322M lung
[4] = tested on: HOP-62 NSCLC
[5] = tested on: NCI-H460 lung
[6] = tested on: HOP-92 NSCLC
[7] = tested on: NCI-H522 lung
[8] = tested on: A549/ATCC NSCLC
[9] = tested on: 786-0 renal
[10] = tested on: COLO 205 colon
[11] = tested on: DU-145 prostate
[12] = tested on: K-562 leukemia
[13] = tested on: MALME-3M melanoma
[14] = tested on: MDA-MB-231 breast
[15] = tested on: RXF 393 renal
[16] = tested on: SF-268 CNS
[17] = tested on: SF-295 CNS
[18] = tested on: SF-539 CNS
[19] = tested on: UACC-257 melanoma
[20] = tested on: M14 melanoma

Structure (SMILES)	growth [1]	growth [2]	growth [3]	growth [4]	growth [5]	growth [6]	growth [7]	growth [8]	growth [9]	growth [10]	growth [11]	growth [12]	growth [13]	growth [14]	growth [15]	growth [16]	growth [17]	growth [18]	growth [19]	growth [20]
Cn1nc(-c2ccccc2)c2c(-c3ccccc3)onc2c1=O	48%	62.1%	55.4%	31%	28.3%	43.9%	10.6%	35.4%	49.7%	15.2%	34.6%	13%	62.9%	52%	23.8%	47%	27.3%	2.75% (active)	49.2%	42.3%
C=C(C)[C@@H]1CC[C@]2(C(=O)OC)CC[C@]3(C)[C@H](CC[C@@H]4[C@@](C)(CC/C(N)=N/O)[C@H](C(=C)C)CC[C@]43C)[C@@H]12	107%	97.2%	105%	103%	99.5%	102%	95.4%	91.8%	94.7%	107%	104%	86.3%	98.2%	104%	112%	96.6%	96.4%	97.5%	103%	99.1%
CC(c1ccccc1)N1C(=O)C(C2SC(=S)N(C(C)c3ccccc3)C2=O)SC1=S (stereo not given)	96.1%	99.9%	93.1%	97.5%	82.5%	83.7%	77.5%	82.3%	96.2%	85.7%	95.1%	57.9%	69.9%	73.4%	85.6%	92.2%	98.6%	50.6%	81.7%	69.8%
COc1ccc(-c2nc(SCC(=O)Nc3ccc(C(C)=O)cc3)[nH]c(=O)c2C#N)cc1	97.2%	91%	101%	101%	111%	98.3%	67.9%	85.3%	94.7%	115%	106%	98.8%	103%	95.2%	108%	101%	95.1%	97.6%	84.7%	87.6%
COc1cnc2c(c1)C(=O)c1c-2n(CCCNC(C)C)c(=O)c2cc([N+](=O)[O-])ccc12	-67.8% (active)	-58.8% (active)	-31.6% (active)	-53.2% (active)	-74.1% (active)	-80.1% (active)	-56.6% (active)	-65.5% (active)	-88.2% (active)	-74.3% (active)	-58.4% (active)	-14.4% (active)	-58.2% (active)	-60.5% (active)	-80.7% (active)	-61.2% (active)	-76.2% (active)	-63% (active)	-67% (active)	-76.8% (active)
CC1(C)C=CC[C@]2(C)[C@H]3CC[C@@H]4[C@H]5[C@H](C(=O)/C=C/c6cccnc6)CC[C@]5(CO)CC[C@@]4(C)[C@]3(C)CC[C@@H]12	-60% (active)	-54.1% (active)	9.88% (active)	-81.3% (active)	-62.4% (active)	-92.7% (active)	-73.7% (active)	-41.5% (active)	-59.8% (active)	-71.9% (active)	-94.2% (active)	-29.3% (active)	-85% (active)	-77.6% (active)	-86.7% (active)	-57.6% (active)	-91.4% (active)	-96.2% (active)	-49.7% (active)	-74.4% (active)
COc1cc2nc(Cl)nc(Nc3cccc(C(=O)/C=C/c4ccc(Br)cc4)c3)c2cc1OC	96.6%	83%	95.1%	98%	104%	83.6%	84.3%	85.1%	87%	101%	97.6%	35.9%	105%	78%	85.1%	94.5%	86.1%	82.2%	107%	89.8%
CC1(C)C(=O)/C(=C\c2cccnc2)C[C@]2(C)[C@H]3CC[C@@H]4[C@@H](C(=O)/C=C/c5ccncc5)CC[C@@]4(C)[C@]3(C)CC[C@@H]12	5.99% (active)	1.56% (active)	39.9%	2.07% (active)	23.7%	16.1%	30.1%	1.98% (active)	-55.7% (active)	12.3%	-1.7% (active)	3.14% (active)	0.438% (active)	16.8%	-84.2% (active)	27.3%	15.9%	1.24% (active)	49.3%	-13% (active)
O=C1CN(c2ccccc2)C(=O)C1C(=O)Nc1ccc(Cl)c(Cl)c1 (stereo not given)	31.2% [100 µM]	41.6% [100 µM]	19.6% [100 µM]	9.46% [100 µM] (active)	-2.82% [100 µM] (active)	10.6% [100 µM]	8.5% [100 µM] (active)	16.2% [100 µM]	0.0265% [100 µM] (active)	-23.1% [100 µM] (active)	38.9% [100 µM]	20.1% [100 µM]	-11.7% [100 µM] (active)	27.2% [100 µM]	34.7% [100 µM]	31.2% [100 µM]	0.977% [100 µM] (active)	-9.88% [100 µM] (active)	16.2% [100 µM]	28.8% [100 µM]
Cc1csc(Nc2nc(-c3cccc(Br)c3)nc(C(Cl)(Cl)Cl)n2)n1	85.6%	110%	-29.9% (active)	34%	9.54% (active)	51.2%	97.1%	5.62% (active)	75.2%	4.32% (active)	-5.72% (active)	84%	98.8%	15.5%	20.2%	78.1%	20.7%	41%	60.6%	86.4%
C#Cc1cccc(NC(=O)C2CCCN(C(=O)CCl)C2)c1 (stereo not given)	-27% [8.25 µM] (active)	1.82% [8.25 µM] (active)	111% [8.25 µM]	87.8% [8.25 µM]	97.5% [8.25 µM]	98.3% [8.25 µM]	-53.6% [8.25 µM] (active)	86.1% [8.25 µM]	89.5% [8.25 µM]	27.2% [8.25 µM]	102% [8.25 µM]	20.2% [8.25 µM]	3.83% [8.25 µM] (active)	81.5% [8.25 µM]	67% [8.25 µM]	78.3% [8.25 µM]	85.4% [8.25 µM]	79.9% [8.25 µM]	79.7% [8.25 µM]	20.6% [8.25 µM]
COc1cc(/C=C/c2cc(/C=C/c3ccc(O)c(OC)c3)n(-c3ccc(Cl)cc3)c(=O)n2)ccc1O	93.7%	91.3%	82%	90.1%	92.3%	88.6%	91.3%	98.1%	92.6%	91.3%	91.7%	72.6%	100%	60.3%	90.7%	76.1%	97.3%	78.1%	97%	88.3%
Cn1cc(-c2csc(-c3cn(CCCN4CCCCC4)c4ccc(F)cc34)n2)c2cccnc21	89.2%	91.6%	86.8%	99.3%	96.1%	49%	103%	92.2%	40.3%	98.9%	98%	0.833% (active)	-43% (active)	64.2%	64.9%	89%	99.9%	83.6%	70.6%	-73.4% (active)
Cc1cc(N(CCCNc2ccnc3cc(Cl)ccc23)Cc2ccco2)nc(Cl)n1	31.5%	68.1%	76.6%	41.6%	57.1%	27.1%	59.9%	67%	55.6%	24.5%	71.6%	9.75% (active)	74%	61.7%	71.1%	72.7%	42.3%	54.3%	59.9%	46.4%
O=C(/C=C/c1ccc2ccccc2c1)Nc1ncc(Cc2ccccc2)s1	80.3%	46%	46.3%	56.7%	30.8%	78.2%	72.8%	21.6%	34.2%	55.8%	70.4%	70.6%	51%	28.5%	93.3%	73.8%	36.8%	78.2%	94.8%	59.8%
